A selection: hits, their analogues and other compounds. The true share with any hit is near 1.3%.
B2AR ag = activates human beta-2 adrenergic receptor causing internalization; Am2.2-beta2AR cells, FAP receptor internalization, flow cytometry; response, % (no concentration beside the values); 340,000 tested, 0.43% active; AID 504454;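 active = response above a set limit, near 3 SD of response in nonfluorescent compounds, cut at about 42% in these data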
GRK2 inh = blocks RNA aptamer binding to human GRK2 | P25098 | inhibition of aptamer binding, % at 10 µM | bead flow cytometry, FAM-aptamer displacement from GRK2 | 330,000 tested, 0.59% active;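 active = inhibition of aptamer binding above 40%, roughly 3 SD of noise, on plates passing a quality check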;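 also: median bead fluorescence of bound FAM aptamer so fluorescent compounds give negative values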
Bfl-1 A1 inh = inhibitors of the anti-apoptotic protein A1, read as caspase activation; 330,000 tested, 0.066% active; MEF A1-2A-BIM cells, Caspase-Glo 3/7 luminescence, 3 h; percent of clofoctol response, vehicle zero; caspase activation, % (no concentration beside the values);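 active = over half of replicate activation scores above 10%, or exactly half above 10 with the replicate mean above 10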
VLA-4 inh = inhibition in a human VLA-4 binding assay | P13612 | VLA-4 expressing cells, ligand binding flow cytometry | inhibition, % (about 7 µM as worked out from the volumes in the protocol) | 330,000 tested, 0.2% active | AID 2557; in the data active = inhibition above about 50%
NTR1 ag = NTR1 (human) agonism; P30989; NTR1-U2OS beta-arrestin-GFP spot imaging, agonist mode; activation, % at 20 µM; 330,000 tested, 0.17% active; AID 493036;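 active = activation at or above 40% of the spot to cytoplasm intensity ratio, with at least 20 cells analyzed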
Target sequence (P30989 whole entry, looked up): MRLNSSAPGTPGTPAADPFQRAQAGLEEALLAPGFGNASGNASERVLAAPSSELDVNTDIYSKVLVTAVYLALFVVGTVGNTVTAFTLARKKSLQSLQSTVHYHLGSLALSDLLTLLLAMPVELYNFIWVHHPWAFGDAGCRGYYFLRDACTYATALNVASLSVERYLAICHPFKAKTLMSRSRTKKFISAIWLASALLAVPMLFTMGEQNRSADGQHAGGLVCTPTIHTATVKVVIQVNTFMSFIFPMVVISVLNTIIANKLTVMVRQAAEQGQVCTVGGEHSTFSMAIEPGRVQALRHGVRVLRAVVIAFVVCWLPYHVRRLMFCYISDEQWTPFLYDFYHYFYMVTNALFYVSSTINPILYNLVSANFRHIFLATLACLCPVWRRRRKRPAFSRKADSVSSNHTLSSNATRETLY
NTR1 ag conf = confirmation of agonists of human NTR1; shares compounds with NTR1 ag; activation, % at 20 µM; NTR1-U2OS beta-arrestin-GFP translocation imaging; AID 504550; 480 tested, 38% active;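 active = mean activation at 20 µM of at least 40%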
B2AR ag CP1 = activates human beta-2 adrenergic receptor; shares compounds with B2AR ag; Am2.2-beta2AR cells, FAP surface receptor, flow cytometry; active compounds read low; percent response (surface receptor), % at 10 µM; 1,100 tested, 25% active; AID 540358;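 active = surface receptor percent response at or below 58%, roughly 3 SD from nonfluorescent compounds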
FAP fluor counter = fluorescence artifact in beta-2AR agonist FAP counterscreen. shares compounds with B2AR ag. Am2.2 cells, FAP fluorogen flow cytometry; active compounds read low. calls only at 10 µM. 1,100 tested, under 10 active. AID 588765;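 active = percent response below a set limit in fluorescence channel 1 and below 50% in channel 8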
Of the large screens only hits and unclear results are named; the others gave an inactive call (follow-up assays come after a bar, where shown).

CCOC(=O)c1c(N/N=C/c2cccnc2)n[nH]c1C	none
CCCN(CCC)CCCNC(=O)c1ccc2c(c1)N(CC)C(=O)c1ccccc1S2=O (stereo unspecified)	none
COC(=O)C1=C(C)N(Cc2ccccc2)C(=NCCc2cccnc2)N[C@H]1c1ccc(Br)cc1	B2AR ag 47 | B2AR ag CP1 inactive | FAP fluor counter inactive
O=C(Nc1ccc(Br)cc1)c1cccc(S(=O)(=O)Nc2cnc3ccccc3c2)c1	B2AR ag 47 | B2AR ag CP1 inactive | FAP fluor counter inactive
CCCCCCCCCCOC(=O)Cn1c(COc2ccc(OC)cc2)[n+](C)c2ccccc21	NTR1 ag 50 | NTR1 ag conf 65 | B2AR ag CP1 inactive | FAP fluor counter inactive
COc1ccc(N2C(=O)c3ccc(C(=O)OC(C)C)cc3C2=O)cc1	none
COc1ccc(Cn2c(SCc3cc(C)ccc3C)nc3cc(OC)c(OC)cc3c2=N)cc1	B2AR ag 43, NTR1 ag 48 | NTR1 ag conf inactive | B2AR ag CP1 20 | FAP fluor counter inactive
CCCC(=O)N(C1CC(C)C(C#N)(C#N)C1(C#N)C#N)N(C)C (stereo unspecified)	B2AR ag 43 | B2AR ag CP1 34 | FAP fluor counter inactive
COc1cc(C=O)cc(Cl)c1OC(=O)N1CCOCC1	none
NC(=O)CC(NC(=O)c1ccc(Br)cc1)c1ccc(N2CCN(c3ccccn3)CC2)c([N+](=O)[O-])c1 (stereo unspecified)	B2AR ag 98 | B2AR ag CP1 14 | FAP fluor counter inactive
CCOC(=O)c1ccc(S(=O)(=O)N2CCN(C3CC(=O)N(c4ccc(OC)cc4)C3=O)CC2)cc1 (stereo unspecified)	B2AR ag 52 (no result: GRK2 inh, Bfl-1 A1 inh, VLA-4 inh, NTR1 ag) | B2AR ag CP1 inactive | FAP fluor counter inactive
Cc1cc(Cl)c2oc(C(=O)N3CCN(c4ccncc4)CC3)c(C)c2c1	B2AR ag 65 | B2AR ag CP1 inactive | FAP fluor counter inactive
Cc1ccc(/C=C/C(=O)OC(C)C(=O)NC2CCCCC2C)o1 (stereo unspecified)	none
CCn1nc(NC(=O)CC(C)C)c2cc3cccc(C)c3nc21	none
CCN(CC)C(=O)[C@H]1C[C@H](CC(=O)NCCc2ccccn2)C(=O)N2CCc3c([nH]c4cc(CCC(=O)N(C)C)ccc34)[C@]12C	none (no result: Bfl-1 A1 inh, VLA-4 inh)
CC(C)Nc1ccc(Nc2ccnc3cc4ccccc4cc23)cc1	B2AR ag 80, NTR1 ag 51 | NTR1 ag conf 85 | B2AR ag CP1 inactive | FAP fluor counter inactive
CCCCCN(C(=O)CCC(=O)OCc1ccccc1F)c1c(N)n(CCCC)c(=O)[nH]c1=O	none
NS(=O)(=O)c1ccc(CNc2nc(-c3cccnc3)nc3ccccc23)cc1	none | B2AR ag CP1 inactive | FAP fluor counter inactive
CN(C)c1ccc(/C=C2\CCC/C(=C\c3ccccc3)C2=O)cc1	none (no result: NTR1 ag)
CCCCCn1nc(C(=O)N(CC)c2c(N)n(CCCC)c(=O)[nH]c2=O)c2ccccc2c1=O	none
NC(=O)CC(NC(=O)c1ccccc1)c1ccc(N2CCN(c3ccccc3)CC2)c([N+](=O)[O-])c1 (stereo unspecified)	none
COc1cccc(CNC(=O)CCS(=O)(=O)c2ccc3c(c2)NC(=O)C(C)S3)c1 (stereo unspecified)	none
Cc1cc(C)c2nc(-c3ccccn3)cc(C(=O)Nc3ccc(S(=O)(=O)Nc4onc(C)c4C)cc3)c2c1	none
O=C(NC1(Cc2ccc(O)cc2)CCCCC1)c1ccccc1	B2AR ag 43 | B2AR ag CP1 41 | FAP fluor counter inactive
[O-]/C(=C(\C(=S)NCc1ccccc1)[n+]1ccccc1)c1ccc(Cl)s1	none
O=C(Nc1ccc2oc(-c3ccccc3F)nc2c1)c1ccc2c(c1)OCCO2	NTR1 ag 46 | NTR1 ag conf 53 | B2AR ag CP1 inactive | FAP fluor counter inactive
Cc1cc(NC(=O)CCCn2cnc([N+](=O)[O-])n2)no1	none
COCCc1ncc(CN2CCC(C(=O)Nc3ccc(-n4cccn4)cc3)CC2)cn1	B2AR ag 50 | B2AR ag CP1 30 | FAP fluor counter inactive
CN(c1ccccc1C(=O)Nc1ccccc1-c1ccccc1)S(C)(=O)=O	none
O[C@@H](CNC[C@H](O)c1ccccc1)c1ccccc1	none | B2AR ag CP1 inactive | FAP fluor counter inactive
O=C(c1cc(COc2ccc(F)cc2Cl)on1)N1CC2C[C@@H]3CC1C[C@H](C2)C3	B2AR ag 87 | B2AR ag CP1 23 | FAP fluor counter inactive
CCOc1nc(NC2CCCC2)nc(N2CCC(C)CC2)n1	none
c1ccc(CNc2nc(-c3cccnc3)nc3ccccc23)cc1	none | B2AR ag CP1 inactive | FAP fluor counter inactive
Cc1ccc(NC(=O)c2ncn(CCCNCCCc3ccccc3)n2)cc1C	B2AR ag 42 (no result: GRK2 inh, Bfl-1 A1 inh, VLA-4 inh, NTR1 ag) | B2AR ag CP1 inactive | FAP fluor counter inactive
CCOc1ccc2oc(C(=O)NCC(C)(C)CN(C)C)c(C)c2c1	B2AR ag 55 | B2AR ag CP1 inactive | FAP fluor counter inactive
Fc1ccc(-c2onc3ccc(C4OCCO4)cc23)cc1	none
O=C(NC1CCCC1)C1CC(O)CN1C(=O)Nc1ccccc1 (stereo unspecified)	none
COC(=O)NC1(C(F)(F)F)C(=O)Nc2c1c(=O)n(C)c(=O)n2C (stereo unspecified)	B2AR ag 59 | B2AR ag CP1 inactive | FAP fluor counter inactive
COc1ccc(CN2CCSCC2)c(C)c1C	none
NC(=O)CC(NC(=O)c1cccc(Br)c1)c1ccc(N2CCN(c3ccccn3)CC2)c([N+](=O)[O-])c1 (stereo unspecified)	B2AR ag 97 | B2AR ag CP1 14 | FAP fluor counter inactive
C[C@H]1CCC(=O)N([C@H](CN=[N+]=[N-])Cc2ccccc2)CC1	none
C[n+]1c(-c2ccc(C=NNC(=O)c3ccc(C(=O)NN=Cc4ccc(-c5cn6ccccc6[n+]5C)cc4)cc3)cc2)cn2ccccc21	none (no result: GRK2 inh, Bfl-1 A1 inh, VLA-4 inh, NTR1 ag)
CCN(CCNCC(O)COc1ccccc1C(C)C)c1cccc(C)c1 (stereo unspecified)	B2AR ag 45, NTR1 ag 54 | NTR1 ag conf inactive | B2AR ag CP1 inactive | FAP fluor counter inactive
N#CCCN(C(=O)Nc1ccccc1)C1CCCCC1	none (no result: GRK2 inh, Bfl-1 A1 inh, VLA-4 inh, NTR1 ag)
Cc1cc(N2CCN(C)CC2)ccc1NC(=O)c1cccc(S(=O)(=O)N2CCc3ccccc3C2)c1	B2AR ag 42, NTR1 ag 42 | NTR1 ag conf inactive | B2AR ag CP1 inactive | FAP fluor counter inactive
Cc1cccc(N(C)S(=O)(=O)c2ccc(-c3cnc(C4CC4)o3)cc2)c1	none

Compound activity: PubChem, several laboratories
